This note sets out measurements from PubChem BioAssay (EPA / NIEHS).

A short description of assay [1]: ATG_GRE_CIS: Attagene CIS-FACTORIAL HepG2 Assay for human Glucocorticoid Response Elements (GRE) (AID 2282947). Conditions: HepG2 GRE cis-reporter, Attagene multiplex mRNA; AC50: actives raise or lower the signal unless noted; outcome: actives raise or lower the signal unless noted. The essentials:
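Assay uses human hepatoma HepG2 cells transfected with cis-promoter reporter units, exposed 24 h. mRNA from reporters detected by RT-PCR plus capillary electrophoresis; DMSO serves as negative control and baseline.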

Assay [2] is described as follows: ATG_ISRE_CIS: Attagene CIS-FACTORIAL HepG2 Assay for human Interferon Regulatory Factor 1 (IRF1) binding to an Interferon-Stimulated Response Element (ISRE) (AID 2282948). Conditions: HepG2 ISRE cis-reporter (Attagene), mRNA transcription readout; actives raise or lower the signal. In a few lines:
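Quantitation relies on labelled RT-PCR fragments separated by capillary electrophoresis. Human HepG2 cells bearing cis-promoter reporter constructs were treated 24 h; DMSO served as baseline for bidirectional fitting.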

The nature of assay [3]: ATG_M_32_CIS: Attagene CIS-FACTORIAL HepG2 Assay for M32 Transcription Factor (Internal Marker) (AID 2282949).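 Further: background control marker of the multiplexed CIS panel rather than a real target.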 Conditions: HepG2 Attagene cis-factorial M32 reporter, mRNA; actives raise or lower the signal. In a few lines:
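Internal background marker read-out: RT-PCR/capillary electrophoresis fluorescence of reporter transcripts from transiently transfected HepG2 cells after 24 h chemical exposure. Activity fitted bidirectionally relative to DMSO negative control.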

The nature of assay [4]: ATG_M_06_CIS: Attagene CIS-FACTORIAL HepG2 Assay for M06 Transcription Factor (Internal Marker) (AID 2282950). Conditions: HepG2 Attagene CIS-FACTORIAL M06 internal marker reporter; actives raise or lower the signal. In a few lines:
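Measured 24 h post-dosing in transiently transfected HepG2 cells, this internal-marker endpoint reports reporter mRNA via RT-PCR with fluorescent primer extension and capillary electrophoresis. DMSO served as negative control and baseline for bidirectional fitting.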

Assay [5] has as its target Hepatocyte nuclear factor 6 (Homo sapiens) (UniProt Q9UBC0). Put plainly: ATG_HNF6_CIS: Attagene CIS-FACTORIAL HepG2 Assay for human Hepatocyte Nuclear Factor 6 (HNF6) (AID 2282952). Conditions: HepG2 Attagene cis-factorial HNF6 reporter transcription; actives raise or lower the signal. In a few lines:
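Transiently transfected HepG2 cells expressing cis-regulated reporter transcription units were exposed to chemical for 24 h in a 24-well format. Reporter transcript abundance was determined by fluorescence capillary electrophoresis.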

Assay [6] deals with Heat shock factor protein 1 (Homo sapiens) (UniProt Q00613). Put plainly: ATG_HSE_CIS: Attagene CIS-FACTORIAL HepG2 Assay for human Heat Shock Transcription Factor 1 (HSE) (AID 2282953). The settings on record: HepG2 HSE cis-reporter, Attagene RNA transcription; actives raise or lower the signal. In a few lines: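 Reporter mRNA induction in HepG2 is measured 24 h after dosing, using transiently transfected multiplexed cis-regulated reporter units. Signal comes from capillary electrophoresis of labelled RT-PCR products, with DMSO as negative control.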

Assay [7] can be described thus: ATG_MRE_CIS: Attagene CIS-FACTORIAL HepG2 Assay for human Metal Responsive Element (MRE) (AID 2282954). The settings on record: HepG2 MRE cis-reporter transcription, Attagene multiplex; actives raise or lower the signal. In a few lines: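 After a 24 h chemical exposure, transiently transfected HepG2 cells yield RNA whose reporter sequences are amplified, FAM-labelled and sized by capillary electrophoresis. Curves are fitted bidirectionally relative to DMSO.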

Assay [8] is described as follows: ATG_PBREM_CIS: Attagene CIS-FACTORIAL HepG2 Assay for human Phenobarbital-responsive Enhancer Module (PBREM) (AID 2282955). The settings on record: HepG2 PBREM cis-reporter, Attagene multiplexed transcription; actives raise or lower the signal. In a few lines: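 Measures endogenous factor action on a phenobarbital-responsive enhancer module. HepG2 transiently carrying cis reporters, 24 h treatment, mRNA read-out by RT-PCR plus capillary electrophoresis.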

Assay [9] deals with Paired box protein Pax-6 (Homo sapiens) (UniProt P26367). Put plainly: ATG_Pax6_CIS: Attagene CIS-FACTORIAL HepG2 Assay for human Paired Box 6 (PAX6) (AID 2282956). Conditions: HepG2 CIS-FACTORIAL PAX6 reporter transcription, RNA readout; actives raise or lower the signal. The essentials:
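After twenty-four hours of chemical exposure, transfected HepG2 cells are harvested for RNA. Cis-promoter reporter transcripts are amplified, fluorescently labelled and sized by capillary electrophoresis, with gain and loss of signal scored against DMSO.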

The target in assay [10] is Hypoxia-inducible factor 1-alpha (Homo sapiens) (UniProt Q16665). The experiment in a line: ATG_HIF1a_CIS: Attagene CIS-FACTORIAL HepG2 Assay for human Hypoxia Inducible Factor 1 (HIF1A) (AID 2282951). The settings on record: HepG2 Attagene cis-factorial HIF1a reporter transcription; actives raise or lower the signal. The essentials: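 After 24 h chemical exposure of reporter-transfected HepG2 cells, reporter cDNA was PCR-amplified, labelled by 6-FAM primer extension (2 min 95 C, 20 s 68 C, 10 min 72 C), HpaI-cut (2 h, 37 C) and analysed by CE.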

Structures are written as SMILES. “And” between values parts separate entries of the source, which are not always exact repeats. Identical values can stand only once. A structure can be active in one record and inactive in another. The source made the active and inactive calls. How the source made its calls: active means hit-call score of the fitted dose curve at least 0.9, where 1 is the maximum; inactive means score below 0.9.

Heat shock factor protein 1 (Homo sapiens), sequence (Q00613 whole entry, looked up): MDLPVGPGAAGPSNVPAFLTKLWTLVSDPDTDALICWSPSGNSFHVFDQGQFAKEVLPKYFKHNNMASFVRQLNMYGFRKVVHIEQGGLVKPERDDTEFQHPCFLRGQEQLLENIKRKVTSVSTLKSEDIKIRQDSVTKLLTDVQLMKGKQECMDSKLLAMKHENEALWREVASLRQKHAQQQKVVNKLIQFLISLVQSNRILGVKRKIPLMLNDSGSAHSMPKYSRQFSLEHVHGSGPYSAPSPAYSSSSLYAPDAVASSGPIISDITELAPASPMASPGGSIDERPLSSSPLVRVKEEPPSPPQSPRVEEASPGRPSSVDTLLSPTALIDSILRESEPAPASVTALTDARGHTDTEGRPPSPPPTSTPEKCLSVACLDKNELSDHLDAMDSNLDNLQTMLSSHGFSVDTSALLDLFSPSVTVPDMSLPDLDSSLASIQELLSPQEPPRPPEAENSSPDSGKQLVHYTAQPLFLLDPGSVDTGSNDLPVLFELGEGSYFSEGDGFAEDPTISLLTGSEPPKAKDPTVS
Hypoxia-inducible factor 1-alpha (Homo sapiens), sequence (Q16665 whole entry, looked up): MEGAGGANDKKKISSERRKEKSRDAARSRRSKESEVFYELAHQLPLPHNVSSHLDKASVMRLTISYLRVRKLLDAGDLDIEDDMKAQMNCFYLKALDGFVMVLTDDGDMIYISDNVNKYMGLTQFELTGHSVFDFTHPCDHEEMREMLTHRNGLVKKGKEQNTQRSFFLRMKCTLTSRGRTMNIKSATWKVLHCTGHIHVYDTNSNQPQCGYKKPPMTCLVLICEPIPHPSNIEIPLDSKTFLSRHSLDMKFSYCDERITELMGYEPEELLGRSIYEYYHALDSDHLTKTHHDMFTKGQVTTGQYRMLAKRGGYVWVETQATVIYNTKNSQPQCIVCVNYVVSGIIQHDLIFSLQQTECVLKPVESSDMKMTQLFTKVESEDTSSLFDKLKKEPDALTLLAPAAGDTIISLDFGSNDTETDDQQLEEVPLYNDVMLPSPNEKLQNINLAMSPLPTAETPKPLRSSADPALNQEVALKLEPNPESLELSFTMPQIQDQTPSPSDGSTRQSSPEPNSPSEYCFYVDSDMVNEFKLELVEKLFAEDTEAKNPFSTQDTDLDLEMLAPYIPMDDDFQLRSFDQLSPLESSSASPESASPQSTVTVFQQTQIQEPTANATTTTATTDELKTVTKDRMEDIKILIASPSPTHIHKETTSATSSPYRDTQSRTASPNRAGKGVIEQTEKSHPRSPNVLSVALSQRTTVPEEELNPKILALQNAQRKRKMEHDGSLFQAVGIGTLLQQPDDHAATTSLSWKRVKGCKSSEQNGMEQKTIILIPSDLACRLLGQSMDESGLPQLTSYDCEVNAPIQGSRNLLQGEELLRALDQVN
Paired box protein Pax-6 (Homo sapiens), sequence (P26367 whole entry, looked up): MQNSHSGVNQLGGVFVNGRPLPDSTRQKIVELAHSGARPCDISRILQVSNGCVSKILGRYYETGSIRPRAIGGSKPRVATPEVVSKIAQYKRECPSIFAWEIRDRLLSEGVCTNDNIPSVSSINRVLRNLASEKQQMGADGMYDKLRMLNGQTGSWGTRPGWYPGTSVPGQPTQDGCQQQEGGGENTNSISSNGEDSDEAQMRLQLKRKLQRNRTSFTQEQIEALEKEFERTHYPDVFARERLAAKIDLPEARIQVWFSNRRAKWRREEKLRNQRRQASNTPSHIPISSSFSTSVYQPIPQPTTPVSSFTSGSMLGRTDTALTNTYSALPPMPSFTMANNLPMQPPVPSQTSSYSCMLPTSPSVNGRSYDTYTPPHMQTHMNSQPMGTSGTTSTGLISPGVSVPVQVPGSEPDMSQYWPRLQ
Hepatocyte nuclear factor 6 (Homo sapiens), sequence (Q9UBC0 whole entry, looked up): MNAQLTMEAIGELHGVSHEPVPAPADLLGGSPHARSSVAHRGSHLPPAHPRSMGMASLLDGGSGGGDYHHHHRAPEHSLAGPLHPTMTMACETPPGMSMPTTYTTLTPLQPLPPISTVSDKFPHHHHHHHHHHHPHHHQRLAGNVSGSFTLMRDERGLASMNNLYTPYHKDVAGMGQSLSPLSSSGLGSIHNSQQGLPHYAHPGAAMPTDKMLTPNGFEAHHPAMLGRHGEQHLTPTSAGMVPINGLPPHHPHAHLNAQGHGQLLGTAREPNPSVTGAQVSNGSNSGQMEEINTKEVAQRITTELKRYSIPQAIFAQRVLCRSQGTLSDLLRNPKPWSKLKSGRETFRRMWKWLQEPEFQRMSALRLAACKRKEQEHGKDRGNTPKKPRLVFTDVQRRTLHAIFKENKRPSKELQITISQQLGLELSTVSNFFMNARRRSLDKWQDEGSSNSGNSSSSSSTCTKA

Turning to `CCCCCC(C)OC(=O)COc1ccc(Cl)c2cccnc12` (stereo not given), the compound was called inactive in assay [1], in assay [2], in [3], in [4], in assay [5] and in assay [6]. Besides, the compound was classed as inactive in assay [7], in assay [8] and in assay [9].

Turning to `Cc1cncc(C)c1`, the compound was called inactive in assay [2], in [3], in [4], in assay [10], in assay [5] and in assay [6]. The compound was called inactive in [7], in assay [8] and in [9].

As for `CCCCCCCCCCCC[N+](C)(C)CCCCCCCCCCCC`, the call in assay [1], in [3], in [4], in assay [5], in assay [6] and in assay [9] was inactive. Besides, the AC50 (in general, the midpoint of the concentration-response curve, whichever way the signal moves) in assay [2] was 100 µM (active); in [8], 25.3 µM (active).

With `CCCC=O`, the result in [2], in assay [3], in [4], in assay [10], in [5] and in assay [6] was inactive. Further, the compound was classed as inactive in assay [7], in [8] and in assay [9].

In the case of `CCc1ccccc1O`, the call in assay [2], in [3], in [4], in assay [10], in assay [5] and in assay [6] was inactive. Moreover, the outcome in assay [7], in assay [8] and in assay [9] was inactive.

Regarding `CCCCCCCCCCCC(=O)O`, in assay [2], the AC50 is 146 µM (active). The outcome in assay [2], in assay [3], in [4], in [10], in assay [5] and in [6] was inactive. For the same compound, the compound was called inactive in assay [9].

Turning to `CCOC=C(C(=O)OCC)C(=O)OCC`, the result in [1], in assay [2], in assay [3], in assay [4], in assay [5] and in assay [6] was inactive. Further, the compound was classed as inactive in assay [7] and in assay [9].

Consider `CN(C)c1ccc(C(=C2C=CC(=[N+](C)C)C=C2)c2ccccc2)cc1`, for which the AC50 is 1.34 µM (active) and 1.85 µM (active) in assay [2]; 8.34 µM (active) in assay [5]; 1.46 µM (active) and 1.26 µM (active) in [6]; 1.46 µM (active) and 1.3 µM (active) in assay [7]; 1.43 µM (active) and 1.44 µM (active) in assay [9]. The compound was classed as inactive in assay [3], in assay [4], in assay [10] and in assay [5].

On to `CN(C)CCOC(c1ccccc1)c1ccccc1`, for which the result in [1], in assay [3], in assay [4], in assay [6], in assay [7] and in assay [9] was inactive. Besides, the concentration at half-maximal activity (AC50) in assay [2] is 100 µM (active).

As for `O=C1OC(=O)c2cc(-c3ccc4c(c3)C(=O)OC4=O)ccc21`, the result in assay [1], in [2], in assay [3], in assay [4], in [5] and in assay [6] was inactive. For the same compound, the result in assay [7], in assay [8] and in assay [9] was inactive.

As for `Clc1ccc(Nc2nnc(Cc3ccncc3)c3ccccc23)cc1`, the compound was called inactive in [1], in assay [2], in assay [3] and in assay [4]. Further, the AC50 in assay [5] is 17.9 µM (active); in assay [6], 75.2 µM (active); in [7] it was 27.6 µM (active); in [8], 8.51 µM (active); in assay [9], 27 µM (active).

For `O=C(O)C(=O)O`, the compound was called inactive in [2], in assay [3], in assay [4], in assay [10], in assay [5] and in assay [6]. Moreover, the compound was called inactive in assay [7], in assay [8] and in assay [9].

In the case of `FC(F)(F)C1(F)C(F)(F)C(F)(F)C(F)(F)C1(F)F`, the compound was classed as inactive in assay [1], in assay [2], in [3], in [4], in [5] and in assay [6]. The outcome in assay [8] and in [9] was inactive.

For the compound `O=C1OC2(c3ccccc31)c1cc(I)c(O)c(I)c1Oc1c2cc(I)c(O)c1I`, the compound was called inactive in assay [2], in assay [3], in assay [4], in assay [5], in assay [6] and in [7]. Moreover, the outcome in assay [8] and in assay [9] was inactive. The AC50 was 36.3 µM (active) and 35.2 µM (active) in [7]; 21 µM (active) and 18.6 µM (active) in [8]; 37.6 µM (active) in [9].

Consider `CCN(CCC#N)c1ccccc1`, for which the outcome in assay [2], in assay [3], in assay [4], in [5], in assay [6] and in assay [7] was inactive. For the same compound, the result in assay [8] and in [9] was inactive.

`CC(=O)Nc1ccc(O)cc1`: the call in assay [2], in [3], in [4], in [6] and in [9] was inactive.
